High-throughput results deposited in PubChem by Broad Institute.
Rows were chosen to be rich in hits. Some 3.4% of all compounds tested hit in one or more screens of this group.
HSF-1 act: increases HSF-1 driven luciferase reporter signal. NIH3T3-HGL HSF-1 luciferase reporter, MG132, 8 h; 100% = twice DMSO control signal. activation, % at 9 µM. 1.7% of 300,000 active;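 active = mean replicate activation of at least 50% with a set share of replicates each reaching 50%; inconclusive = only one of those two conditions met; inactive = mean below 50% and too few replicates reaching it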;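 note: 0% = median of the neutral control wells and 100% = twice that signal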
HSF1 inhib: HSF1 inhibition; 0.77% of 300,000 active; activity change, negative = inhibition, % at 7.5 µM (by protocol); NIH3T3-HGL HSE-luciferase, MG132-induced, luminescence 8 h; hits give low values;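 active = more than half of replicate wells show activity change below -50%, luminescence cut by over half; inconclusive = some wells, but at most half, below -50%; inactive = no replicate well below -50%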;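 note: luciferase reports HSF-1 transcriptional activity via heat shock element; 0% = median of DMSO wells and -100% = zero luminescence signal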
Vif imaging: HIV Vif inhibition; HEK293T cells, Vif self-association by quenched fluorescence, imaging, 24 h; inhibition, % at 7.49 µM; 0.35% of 340,000 active; in the data active = inhibition above about 50%, passing the limit was not always enough; inconclusive = no clear call, values can overlap the other calls; inactive = below about 31%
esBAF inh: inhibitors of esBAF chromatin remodeling in mouse ES cells. Bmi1-luciferase knock-in reporter, 24 h; 100% = twice the neutral-well signal. reporter increase, % at 12.5 µM. 2% of 350,000 active. AID 602393; in the data active = activation above about 40%; inconclusive = no clear call, values can overlap the other calls;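 note: 0% = median of the plate's neutral control wells and 100% = double that signal; a rise in the Bmi1 reporter signal indicates esBAF inhibition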
* hit, by the source's call; i = inactive; ? = inconclusive; nt = no result given.

SMILES	HSF-1 act	HSF1 inhib	Vif imaging	esBAF inh
COc1cc2c(cc1NC(=O)COC(=O)[C@@H](NS(=O)(=O)c1ccccc1)C(C)C)oc1ccccc12	90*	32	-15	nt
C[C@H]1CN([C@@H](C)CO)C(=O)c2c(c3ccccc3n2C)-c2ccccc2CO[C@H]1CN(C)C(=O)[C@@H](Cc1ccccc1)N(C)C	nt	nt	nt	-6
O=C(c1cc(-c2ccc(O)cc2)on1)N1CCCCCC1	68*	54	3	11
N/C(=N\c1nc2ccccc2o1)NC(=O)c1ccccc1	26	21	-6	nt
COc1ccc(-n2c(SCC(=O)Nc3ccc(C(N)=O)cc3)nc3ccccc3c2=O)cc1OC	60*	17	6	5
Cn1c(-c2ccc(F)cc2)cnc1SCC(=O)N1CCCc2ccccc21	20	6	-1	-2
O=[N+]([O-])c1ccccc1N/N=C/c1ccc2c(c1)OCO2	65*	44	7	-14
Cc1noc(C)c1NC(=O)NCC[C@@H]1CC[C@H](NC(=O)c2ccncc2)[C@@H](CO)O1	nt	nt	nt	3
Cc1csc(NC(=O)CSc2nnc(CCNC(=O)c3cccs3)n2C)n1	3	-7	-4	2
COc1ccc(NC(=O)CSc2nnc3ccc(-c4ccncc4)nn23)cc1	-18	-7	-11	-10
O=C(Nc1ccc2c(c1)OCO2)c1c(Cl)nc2sccn12	33	18	5	49*
O=C(CN1CCOCC1)OCCCC1CCCCC1	13	-5	54*	9
Cc1ccc(NC(=O)O/N=C/c2ccc(F)cc2)cc1	9	2	6	56*
COc1cc(C(=O)Nc2ccc(NC(C)=O)cc2)ccc1OCc1ccccc1	8	0	-11	nt
O=C1/C(=C/N(C(=O)c2ccco2)c2ccc(Br)cc2)Sc2ccccc21	19	14	-10	48*
CC(=O)Nc1ccc(NC(=O)c2ccc(NS(=O)(=O)c3cc(C(C)(C)C)cc(C)c3C)cc2)cc1	110*	65	-1	nt
CNC[C@@H]1Oc2ccc(NC(=O)Nc3cccc4ccccc34)cc2C(=O)N([C@H](C)CO)C[C@@H]1C	nt	nt	nt	-10
N#Cc1c2c(c(Nc3ccc(O)cc3)n3c1nc1ccccc13)CCC2	66*	30	2	-2
COc1ccc2c(c1)CCc1c(C(=O)N3CC4(C)CC3CC(C)(C)C4)noc1-2 (stereo unspecified)	84*	55	-2	nt
CCCN(C)C[C@H]1Oc2cc(C#CCOC)ccc2S(=O)(=O)N([C@H](C)CO)C[C@H]1C	nt	nt	nt	2
COc1ccc(C(=O)c2sc3nc(-c4ccccc4)ccc3c2N)cc1	19	-3	i	8
CC(C)NC(=O)N(C)C[C@H]1OCCCC[C@@H](C)Oc2ccc(NC(=O)c3ccncc3)cc2C(=O)N([C@H](C)CO)C[C@H]1C	nt	nt	nt	-4
CCC(=O)N1[C@H](CN(C)C(=O)CN2CCOCC2)[C@@H](c2ccccc2)[C@@H]1CO	nt	nt	nt	-1
CC1(C)CC2CC(C)(CN2Cc2cccc([N+](=O)[O-])c2)C1 (stereo unspecified)	-25	-10	57*	3
O=C(CCSc1ccc(Cl)cc1)NC12CC3CC(CC(C3)C1)C2	49	24	-14	50*
SMILES	HSF-1 act	HSF1 inhib	Vif imaging	esBAF inh
COc1cccc(C2Nc3ccccc3C(=O)N2c2ccc(F)cc2)c1O (stereo unspecified)	67*	32	nt	?
COc1ccc2oc(C(=O)c3ccccc3)c(N)c2c1	31	22	nt	nt
Cc1cccc(NC(=O)CSc2c3c(nc4ccccc24)CCC3)n1	9	16	6	nt
CC1CCCC/C1=N\Nc1ccc(S(N)(=O)=O)cc1[N+](=O)[O-] (stereo unspecified)	68*	44	-1	nt
COc1ccc(-c2csc(/N=C/N(C)C)n2)cc1OC	9	3	-3	nt
Cc1ccc(NC(=O)Cc2ccccc2)c(C)c1	-4	-5	nt	nt
Cc1c(Cc2ccccc2)c(=O)oc2c(C)c(OCC(=O)Nc3ccc(C#N)cc3)ccc12	36	1	10	nt
O=C(Nc1ccc(Cc2ccncc2)cc1)c1ccc([N+](=O)[O-])o1	144*	98	48	10
C/C=C/c1ccc([C@H]2[C@@H](CO)N(C(=O)CC)[C@H]2CNC(=O)CC2CC2)cc1	nt	nt	nt	7
Cc1nc(-c2ccccc2Cl)sc1C(=O)/C=C/N(C)C	nt	nt	-4	59*
COC(=O)C[C@H]1CC[C@H]2[C@@H](COC[C@H](O)CN2S(=O)(=O)c2ccccc2C)O1	nt	nt	nt	0
C[C@@H](NC(=O)C[C@@H]1CC[C@@H]2[C@H](COC[C@H](O)CN2C(=O)Nc2cccc(F)c2)O1)c1ccccc1	nt	nt	nt	26
COc1ccc2nc(NC3=NCCC3)sc2c1	17	26	nt	58*
O=C(Nc1nc(-c2ccc(Cl)cc2)cs1)C1=COCCO1	40	30	-5	nt
CO[C@H](CN(C)S(=O)(=O)c1ccc(Cl)cc1)[C@@H](C)CN([C@@H](C)CO)S(=O)(=O)c1cccc(Cl)c1	nt	nt	nt	-1
CN(C)C(=O)C[C@@H]1CC[C@@H]2[C@H](COc3ccc(NC(=O)Nc4cccc(Cl)c4)cc3C(=O)N2C)O1	nt	nt	nt	-4
S=c1[nH]nc(COc2ccccc2)n1/N=C/C=C/c1ccccc1	0	1	0	nt
CCOC(=O)Cn1nnnc1C(CC)N(Cc1cccs1)Cc1cc2cc(C)ccc2[nH]c1=O (stereo unspecified)	26	6	-10	-5
CCOC(=O)c1ccc(N=c2sc(C(=O)OC)cc(=O)n2-c2ccc(C(=O)OCC)cc2)cc1	105*	69	1	30
CC1(C)CC(=O)C(N=Nc2ccc(OC(F)F)cc2)=C(O)C1	-64	-56*	2	nt
O=C(C1CCC1)N1CCCCN2[C@H](C1)[C@H](c1ccc(-c3cccc(F)c3)cc1)[C@@H]2CO	nt	nt	nt	-3
O=c1oc(-c2cccs2)nc2sc3c(c12)CCC3	-3	1	3	46*
O=C(NCc1ccccc1Cl)c1csc([C@H]2C[C@H](O)[C@@H](CO)O2)n1	nt	nt	23	-5
CCCC#Cc1cnc2c(c1)C(=O)N([C@H](C)CO)C[C@@H](C)[C@H](CN(C)C(=O)CN1CCOCC1)O2	nt	nt	nt	2
CC(Sc1ccccc1)C(=O)NCCc1ccccc1 (stereo unspecified)	-3	1	-4	63*
CCc1cccc2cc3c(N)c(C(=O)Nc4ccc(S(=O)(=O)N5CCCC5)cc4)sc3nc12	-16	-4	68*	nt
O=c1oc(-c2cccs2)nc2sc3c(c12)CCCC3	63*	36	nt	26
CC(=O)c1ccc(OCc2ccccc2)c(C)c1O	13	13	-2	69*
CC(=O)NC12CC3CC(C1)CC(C(=O)Nc1nc4ccc(F)cc4s1)(C3)C2	-5	-5	-22	45*
